# PubChem BioAssay (Tox21)
# “And” between values parts separate entries of the source, which are not always exact repeats. Equal values may be shown once. Records with an inconclusive call do not appear. Entries that show only a call come without a potency. The source holds several records for some structures; these can differ, active in one and inactive in another. The source made the active and inactive calls. The call rests on the fitted dose curve.
# Assay: qHTS assay to identify small molecule agonists of the progesterone receptor (PR) signaling pathway - cell viability counter screen (AID 1346799); further: nearly all actives have a fitted effect of over 45% in size
# Conditions: PR-UAS-bla HEK293T viability, CellTiter-Glo luminescence, 16 h; series mostly up to 92.4 µM
# Source text: National Center for Advancing Translational Sciences [NCATS]
# NIH Chemical Genomics Center [NCGC]
# U.S. Environmental Protection Agency [EPA]
# National Institutes of Environmental Health Sciences [NIEHS]
# National Toxicology Program [NTP]
# U.S. Food and Drug Administration [FDA]
# Progesterone receptor (PR), a nuclear hormone receptor, plays an important role in development, metabolic homeostasis and reproduction. It is activated by the steroid hormone progesterone. Endocrine disrupting chemicals (EDCs) and their interactions with steroid hormone receptors like PR causes disruption of normal endocrine function. To identify the compounds that stimulate PR signaling, a PR-UAS-bla GripTite cell line i.e. PR-UAS-bla HEK293T (Invitrogen, Carlsbad, CA, USA) containing a beta-lactamase reporter gene under the control of an UAS response element was used to screen Tox21 10K compound library. The cytotoxicity of the Tox21 compound library against the PR-bla cell line was tested in parallel by measuring the cell viability using CellTiter-Glo assay in the same wells.
# Tox21 Assay Protocol Summary:
# PR-UAS-bla HEK293T cells were dispensed at 3,000 cells/5 uL of assay medium containing 2% charcoal stripped FBS per well into black wall/clear-bottom 1536-well plates using a Multidrop Combi (ThermoFisher Scientific, Waltham, MA) dispenser. After the assay plates were incubated at a 37C and 5% CO2 for 6 hr, 23 nL of compounds dissolved in DMSO, positive controls or DMSO only was transferred to the assay plate by a Pintool station (Kalypsys, San Diego, CA). The plates were incubated at 37C and 5% CO2 for 16 hr. Then 1 uL of LiveBLAzer B/G FRET substrate was added using a Flying Reagent Dispenser (FRD, Aurora Discovery, San Diego, CA), the plates were incubated at room temperature for 2 hours, and fluorescence intensity was measured by an Envision plate reader (PerkinElmer, Shelton, CT). For cell viability readout that measures cytotoxicity, 4 uL/well of CellTiter-Glo reagent was added into the assay plates using a FRD. After 30 min incubation at room temperature, the luminescence intensity in the plates was measured using a ViewLux (PerkinElmer) plate reader.
# Potency means the concentration at half of the fitted maximal effect.
row,SMILES,Potency
1,N#CCC(=O)O,inactive
2,OC[C@H]1O[C@@H](Oc2ccc(O)cc2)[C@H](O)[C@@H](O)[C@@H]1O,inactive
3,Cc1ccc([N+](=O)[O-])cc1N,inactive
4,Cc1ccccc1C=O,inactive
5,NC(N)=S,inactive
6,CC(=O)OC[C@H]1O[C@@](COC(C)=O)(O[C@H]2O[C@H](COC(C)=O)[C@@H](OC(C)=O)[C@H](OC(C)=O)[C@H]2OC(C)=O)[C@@H](OC(C)=O)[C@@H]1OC(C)=O,inactive
7,CCCOC(=O)NCCCN(C)C,inactive
8,CCCCCNCCCCC,inactive
9,CCOC(=O)c1ccc(O)cc1,inactive
10,NC(=O)NC(N)=O,inactive
11,CC(C)=CCC/C(C)=C/C=O,inactive
12,CCc1cccc(O)c1,inactive
13,O=c1c(O)c(-c2ccc(O)c(O)c2)oc2cc(O)cc(O)c12,inactive
14,Cc1ncc(CO)c(CO)c1O,inactive
15,CCN(CC)CCNC(=O)c1ccc(N)cc1,inactive
16,CC(=O)OC(C)(C)C1CC=C(C)CC1 (stereo not given),inactive
17,OCC(CO)(CO)CO,inactive
18,CCc1cccc(CC)c1N,inactive
19,O=[N+]([O-])c1cc(C(F)(F)F)ccc1Cl,inactive
20,OCc1ccc(Cl)cc1Cl,inactive

row,SMILES,Potency
1,CCCCCCCC(=O)O,inactive
2,Clc1cccc(Cl)c1NC1=NCCN1,inactive
3,CC(=O)OCc1ccc2c(c1)OCO2,inactive
4,O=C(c1ccccc1)c1ccc(O)c(O)c1O,inactive
5,CCCCC(=O)O,inactive
6,Cc1cc(CC(=O)O)n(C)c1C(=O)c1ccc(Cl)cc1,inactive
7,Cc1ccc(C)c(S(=O)(=O)O)c1,inactive
8,CCCCCCCCCCCC(=O)N(C)CC(=O)O,inactive
9,C1CCCNCC1,inactive
10,COc1c(Cl)ccc(Cl)c1C(=O)O,inactive
11,COC(=O)/C=C\C(=O)OC,inactive
12,Oc1ccc(Cc2ccccc2O)cc1,inactive
13,CC(CN1c2ccccc2Sc2ccccc21)N(C)C (stereo not given),69.3 µM (active) and 30.6 µM (active) and inactive
14,Cc1cc(C)c(O)c(C)c1,inactive
15,C=C1C[C@]23C[C@@]1(O)CC[C@H]2[C@@]12C=C[C@H](O)[C@@](C)(C(=O)O1)[C@H]2[C@@H]3C(=O)O,inactive
16,NC1CCCCC1N (stereo not given),inactive
17,C[Si](C)(C)N[Si](C)(C)C,inactive
18,NCCNCCNCCN,inactive
19,C=C(C)CC(C)(C)C,inactive
20,CC(=O)CC(=O)N(C)C,inactive
